Shown are actives, neighbours in structure and some others; about 3.1% of the full set was active somewhere.
Bead autofluor = compound fluorescence in toxin protease inhibitor counterscreen; compound autofluorescence counterscreen, microsphere flow cytometry; hits give high values; fluorescence intensity (concentration not given with the values); 360,000 tested, 3.1% active; AID 624483; in the data active means fluorescence intensity above about 16000; inconclusive means no clear call, values can overlap the other calls
Anthrax LF prot = anthrax lethal factor protease inhibition; multiplex microsphere protease cleavage assay, LF; inhibition, % at 10 µM; 360,000 tested, 0.12% active; P15917
Target sequence (P15917 whole entry, looked up): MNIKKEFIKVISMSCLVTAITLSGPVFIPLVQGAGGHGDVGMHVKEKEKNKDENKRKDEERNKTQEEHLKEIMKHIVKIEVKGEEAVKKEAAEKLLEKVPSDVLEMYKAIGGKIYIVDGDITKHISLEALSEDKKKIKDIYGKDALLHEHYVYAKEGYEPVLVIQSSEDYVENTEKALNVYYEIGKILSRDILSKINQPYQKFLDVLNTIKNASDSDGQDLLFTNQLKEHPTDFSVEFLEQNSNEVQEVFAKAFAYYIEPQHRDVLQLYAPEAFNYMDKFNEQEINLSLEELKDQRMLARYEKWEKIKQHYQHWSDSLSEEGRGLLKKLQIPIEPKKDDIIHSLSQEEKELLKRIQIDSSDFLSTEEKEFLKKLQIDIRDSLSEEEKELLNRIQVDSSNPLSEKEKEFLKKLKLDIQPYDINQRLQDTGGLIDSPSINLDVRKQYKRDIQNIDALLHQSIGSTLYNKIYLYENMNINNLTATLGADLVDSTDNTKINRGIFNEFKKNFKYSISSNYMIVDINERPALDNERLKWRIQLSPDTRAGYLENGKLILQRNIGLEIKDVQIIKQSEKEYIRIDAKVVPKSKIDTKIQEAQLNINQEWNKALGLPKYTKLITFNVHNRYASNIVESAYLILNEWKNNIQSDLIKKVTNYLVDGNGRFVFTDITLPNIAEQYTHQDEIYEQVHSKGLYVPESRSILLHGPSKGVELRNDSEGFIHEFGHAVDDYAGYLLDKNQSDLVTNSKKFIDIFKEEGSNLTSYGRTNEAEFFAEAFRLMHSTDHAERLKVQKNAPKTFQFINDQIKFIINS
PriA SSB inh = inhibitors of Klebsiella pneumoniae PriA binding to SSB C-terminal tail; AID 1272365; AlphaScreen SSBct-PriA binding, biotinylated peptide; inhibition, % at 33 µM; 430,000 tested, 0.6% active; in the data active means inhibition mostly above about 37%, no sharp cut-off; inactive means mostly below about 20%
BoNT-F LC inh = blocks Botulinum neurotoxin F light chain protease; Multiplex microsphere protease cleavage assay, flow cytometry; inhibition, % at 10 µM; 360,000 tested, 0.22% active; in the data active means inhibition above about 35%, passing the limit was not always enough; inconclusive means no clear call, values can overlap the other calls
BoNT A protease = blocks Botulinum neurotoxin A light chain protease; multiplex microsphere protease substrate cleavage, flow cytometry; 360,000 tested, 0.17% active; inhibition, % at 10 µM
Hits are given with their value; - = inactive; ? = inconclusive; . = not tested or not shown. Unless noted, no stated cut-off is given here; in the data, active means inhibition above about 30%; inconclusive means no clear call, values can overlap the other calls; inactive means below that.

SMILES | Bead autofluor | Anthrax LF prot | PriA SSB inh | BoNT-F LC inh | BoNT A protease
Cc1cc(Cl)cc2sc(N(CC3CCCO3)C(=O)Cc3ccc4c(c3)OCO4)nc12 (stereo unspecified) | . | . | - | . | .
COc1ccc(Cn2c(CO)c[nH]c2=S)cc1 | . | . | - | . | .
CCN(C#N)c1nc(NC(C)C)nc(NC(C)C)n1 | - | - | - | - | -
COc1cccc(C(=O)NCc2nnc(SCC(=O)Nc3nccs3)n2-c2cccc(C)c2)c1 | 16987 | - | - | - | -
CC1(C)[C@H]2CC=C(CN3CCC(N4CCC(C(=O)N5CCCC5)CC4)CC3)[C@@H]1C2 | - | - | - | - | -
CNC(=O)NC1CCCc2ccccc21 (stereo unspecified) | 23281 | - | - | - | -
C=CCN1CC(c2nc3ccccc3n2Cc2ccccc2)CC1=O (stereo unspecified) | 20701 | - | - | - | ?
COc1ccc(-n2c(C)nc3ccc(NC(=O)c4cccc([N+](=O)[O-])c4C)cc3c2=O)cc1 | . | . | - | . | .
Cc1ccc(C)c2sc(NC(=O)c3ccc(OC(C)C)cc3)nc12 | . | . | - | . | .
CC(C)N(Cc1nc(-c2ccc(Cl)cc2)no1)C(=O)C(c1ccccc1)c1ccccc1 | - | - | - | - | -
Cc1ccc(S(=O)(=O)NN=Cc2ccc(O)cc2O)cc1[N+](=O)[O-] | . | . | - | . | .
COc1ccc2sc(N(CCN(C)C)C(=O)c3ccc(C)cc3C)nc2c1 | . | . | - | . | .
CCOc1nn(CC)cc1C(=O)N1CCC(Cc2ccccc2)CC1 | . | . | - | . | .
O=S(=O)(Nc1cccnc1)c1ccc2c(c1)OCCO2 | - | - | - | - | -
COc1ccc(S(=O)(=O)N(C)CC(=O)N2CCN(C)CC2)cc1C | 23309 | - | - | - | -
CN1CCc2c(sc3c2C(=O)NC(c2cn(Cc4ccccc4)c4ccccc24)N3)C1 (stereo unspecified) | 20205 | - | - | - | -
CC(C)(C)c1ccc(C(=O)Nc2ccc(-c3cn4ccsc4n3)cc2)cc1 | . | . | - | . | .
Cc1cc(F)ccc1S(=O)(=O)Nc1ccc2c(c1)N(CCC(C)C)C(=O)C(C)(C)CO2 | . | . | - | . | .
Cc1ccc(Cn2ccc(NC(=O)c3cc(-c4ccco4)on3)n2)cc1 | 21800 | - | - | - | -
Brc1ccc(-c2cn3c(n2)CCc2ccc4cccnc4c2-3)cc1 | - | - | 53 | - | -
COCC(=O)NCCc1ccc(S(N)(=O)=O)cc1 | - | - | - | - | -
CCOC(=O)Nc1ccc(S(=O)(=O)NCCCN2CCOCC2)cc1 | 17393 | - | - | - | -
COc1ccc(CN2CCCCCC2)cc1 | - | - | - | ? | -
COc1cccc(C(=O)Nc2cc(-c3cccs3)nn2-c2nc(C)c(C)c(=O)[nH]2)c1OC | . | . | - | . | .
Cn1c(SCc2ccc([N+](=O)[O-])cc2)nnc1-c1cccnc1 | - | - | - | - | -
SMILES | Bead autofluor | Anthrax LF prot | PriA SSB inh | BoNT-F LC inh | BoNT A protease
CCN1/C(=C/C=C/c2oc3ccc(-c4ccccc4)cc3[n+]2CC)Oc2ccc(-c3ccccc3)cc21 | 70271 | - | - | - | 43.1
O=[N+]([O-])c1cc([N+](=O)[O-])c2cccnc2c1Cl | . | . | 81 | . | .
COc1cccc2sc3cc(C#Cc4ccccn4)ccc3c(=O)c12 | - | - | 46.0 | - | -
Cc1cc2cc(C(c3nnnn3Cc3ccccc3)N3CCc4ccccc43)c(=O)[nH]c2cc1C (stereo unspecified) | 21199 | - | - | - | ?
COc1ccc(-c2nnc3ccc(OCCNC(=O)NCc4ccccc4)nn23)cc1 | . | . | - | . | .
CC(=O)Nc1ccc(Cl)c(C(N)=O)c1 | 19829 | - | - | - | -
O=C(Cn1cnc2c(sc3cccc(Cl)c32)c1=O)N1CCN(c2ccc(F)cc2)CC1 | . | . | - | . | .
O=c1[nH]c(SCCc2ccccc2)nc2c1CCC2 | - | - | . | - | -
Cc1ccc2[nH]c3c(N4CCN(Cc5ccccc5)CC4)ncnc3c2c1 | - | - | - | - | -
Cc1ccsc1C(=O)Nc1ccc2c(c1)OCCO2 | - | - | - | - | -
COc1ccc(CN/C=C2\CCCCC2=O)cc1 | 22197 | - | . | - | ?
COC1=C(Nc2ccccc2)C(=O)c2ccccc2C1=O | - | - | - | - | -
O=[N+]([O-])c1ccc(C[n+]2cccc3ccc4cccnc4c32)cc1 | - | - | 90 | - | -
CN(C)C(=O)Nc1ccc(O)cc1 | . | . | - | . | .
O=C(CCC(=O)N1CCc2ccccc2C1)N1CCN(S(=O)(=O)c2ccccc2)CC1 | - | - | - | - | -
NC(=O)COC(=O)c1ccc(NS(=O)(=O)c2ccc3c(c2)OCCO3)cc1 | - | - | - | - | -
COc1ccc(S(=O)(=O)N2CCC3(CC2)OCCN3S(=O)(=O)c2cccs2)cc1OC | 20013 | - | - | - | -
COc1cccc(N2C(=O)CC(N3CCC(C(N)=O)(N4CCCCC4)CC3)C2=O)c1 (stereo unspecified) | 26152 | - | - | - | -
CC(=NO)c1cc(Cl)cc(Cl)c1O | . | . | - | . | .
Cc1cc(O)c(C(=O)/C=C/c2ccc(F)cc2)c(=O)o1 | . | . | - | . | .
Cc1nnsc1C(=O)N1CCC2(CC(=O)c3ccccc3O2)C1 (stereo unspecified) | . | . | - | . | .
CCn1c(SCC(=O)c2ccc(OC)cc2)nnc1C1CC1 | - | - | - | - | -
CC(=NNC(=O)C1CCN(S(=O)(=O)c2ccc(C)cc2)CC1)c1cccc([N+](=O)[O-])c1 | . | . | - | . | .
CCCCC(=O)Nc1cccc(NC(=O)c2ccc(Br)cc2)c1 | 24448 | - | - | - | -
N#C[C@@H](N)Cc1ccccc1 | . | . | - | . | .
SMILES | Bead autofluor | Anthrax LF prot | PriA SSB inh | BoNT-F LC inh | BoNT A protease
Clc1c(-c2ccccc2)nc2ccccn12 | - | - | - | ? | -
CCN1CCCCC(=N/O)/C(=N/O)CCCC1 | - | - | . | 38 | -
Cc1ccc(OCCSc2nnc(-c3ccncc3)n2C)cc1 | 22301 | - | - | - | -
C/C(=N\NC(=O)Cc1ccc(Cl)cc1)c1ccc(F)cc1 | - | - | . | 35 | -
Cc1ccc(NC(=O)C(=O)N2CCC(Cc3ccccc3)CC2)c([N+](=O)[O-])c1 | . | . | 39 | . | .
COc1ccccc1N1CCN(C(=O)Cc2cccs2)CC1 | 22449 | - | - | - | ?
CCn1c(SCC(=O)Nc2nc3ccc(OC)cc3s2)nc2c1c(=O)n(C)c(=O)n2C | 21795 | - | - | - | -
O=C(c1ccc(Cl)s1)N1CCc2ccccc21 | 20271 | - | - | - | -
CC1CCN(C(=O)CSc2nc(N)cc(N)n2)CC1 | 23394 | - | - | - | -
CCOC(=O)C(C)Sc1nc(-c2ccccn2)ncc1OC (stereo unspecified) | - | - | 90.1 | - | -
CC(=O)Nc1ccc2c(c1)nc1n2CCOC1 | 24292 | - | - | - | ?
O=C(Nc1ccccc1C(=O)N1CCCCC1)C1CCCCC1 | 22702 | - | - | - | -
O=C(Nc1cc(-n2cccn2)ncn1)c1ccc(Cn2ccnc2)cc1 | . | . | - | . | .
COc1ccccc1NC(=O)N1CCC(CNC(=O)C(=O)Nc2cccc(N3CCCC3=O)c2)CC1 | . | . | - | . | .
CC(C)CSc1ncc(-c2cccc(C(F)(F)F)c2)cn1 | 19690 | - | - | - | ?
N#CC(C#N)=C1C=C2C=C(N3CCOCC3)CCC2CC1 (stereo unspecified) | 26074 | - | - | - | -
c1ccc(CN2CN=C(Nc3nc4ccccc4s3)NC2)cc1 | 16724 | - | - | - | -
